Results on 24 compounds are retold here after PubChem BioAssay (NCATS).

The subject of one assay is CRL-7250. The assay can be described thus: Cytotoxic Profiling of Annotated Libraries Using Quantitative High-Throughput Screening (AID 1296008). Also: potency is read from the fitted curve at half-maximal effect. As to max response: % is scaled to controls: 0 for no effect and ±100 for the full control effect. The following applies: Five cell lines viability, CellTiter-Glo ATP luminescence, 48-72 h; max response: active compounds read low. In outline: (§1)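 Cytotoxicity was measured as CellTiter-Glo ATP luminescence, read after 10 min at room temperature. Compound treatment of the cells lasted 48 or 72 hr at 37 degrees Celsius in a qHTS format.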

Another assay relates to HEK293. Described as above. The following applies: Five cell lines viability, CellTiter-Glo ATP luminescence, 48-72 h; max response: active compounds read low. In outline: as §1
The subject of assay [1] is HaCat. Described as above. The following applies: Five cell lines viability, CellTiter-Glo ATP luminescence, 48-72 h; max response: active compounds read low. In outline:
as §1
(In general: ATP-based viability assays read luminescence as a measure of living cells.)

The subject of a further assay is KB-3-1. Described as above. The following applies: Five cell lines viability, CellTiter-Glo ATP luminescence, 48-72 h; max response: active compounds read low. In outline:
as §1

For another assay, the system named is NIH3T3. The description is as above. The following applies: Five cell lines viability, CellTiter-Glo ATP luminescence, 48-72 h; max response: active compounds read low. In outline: as §1
Assay [2] relates to HACAT. The assay can be described thus: qHTS assay to identify novel small-molecules to repurpose for Merkel cell carcinoma treatment (AID 1296009). The following applies: MCC and control cell lines, CellTiter-Glo viability, 72 h; at 44.8 µM (top of the series) unless noted. In outline: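 Cell viability measured by CellTiter-Glo following 72 hr compound treatment at 37 degree celsius, with NPC and MIPE libraries tested in 8- and 11-point concentration series.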
A general note: Quantitative high-throughput screening tests each substance at several concentrations.

Records with an inconclusive call do not appear. Values without a mark were called inactive. The source made the active and inactive calls. Calls follow the shape of the dose curve; as a rule, active = well fitted inhibition curve with a large enough effect; inconclusive = small, poorly fitted or top-dose-only effect; inactive = flat fitted curve, though single readings scatter.
Also: nearly all actives have a fitted effect of over 60% in size.

As to `CC1(C)CCC[C@@]2(C)[C@H]1[C@H](O)C=C(CO)[C@]2(O)CO`, the max response with CRL-7250 was -0.0206%; in the assay on HEK293, -0.502%; with KB-3-1, 6.19%; in the assay on NIH3T3, -5.75%. The compound was called inactive in the assay with HaCat [1] and with HACAT [2].
`COc1cc(/C=C/C(=O)O[C@@H]2C[C@](O)(C(=O)O)C[C@@H](O)[C@H]2O)ccc1O`: the max response was -5.29% in the assay on CRL-7250, -0.759% in the assay on HEK293 and 1.32% with NIH3T3. The result in the assay on HaCat [1], in the assay with KB-3-1 and in the assay on HACAT [2] was inactive.
In the case of `COc1cc(/C=C/c2ccccc2)c(C(=O)O)c(O)c1CC=C(C)C`, the max response in the assay with CRL-7250 is -4.97%; in the assay on HEK293, 2.12%; in the assay on KB-3-1, 6.27%; in the assay with NIH3T3, 3.69%. Further, the call in the assay on HaCat [1] and in the assay on HACAT [2] was inactive.
In the case of `CC1OC(OC2C(OC3C(O[C@H]4CC[C@@]5(C)C(CC[C@]6(C)C5C(=O)CC5=C7CC(C)(C)CC(O)[C@]7(C)CC[C@]56C)C4(C)C)OC(C(=O)O)C(O)C3O)OCC(O)C2O)C(O)C(O)C1O` (some centres undefined), the max response with CRL-7250 was 0.224%; with HEK293, 2.58%; in the assay with NIH3T3 it was -0.899%. Moreover, the result with HaCat [1] and with KB-3-1 was inactive. The outcome in the assay with HACAT [2] was “inactive [at 9.27 µM]”.
As to `CC1(C)CC=C(c2cnc3ccccc3c2)c2cc(C(=O)Nc3ccc(C(=O)O)cc3)ccc21`, the call in the assay with CRL-7250, in the assay with HaCat [1], with KB-3-1 and with HACAT [2] was inactive. Besides, the results for the max response with HEK293 and in the assay with NIH3T3 were 2.92% and -2.18%, respectively.
`CN1CCN(C2=Nc3ccccc3Nc3ccc(O)cc32)CC1`: the max response in the assay with CRL-7250 is 2.24%; with HEK293, -1.86%; in the assay on NIH3T3 it was 4.15%. The compound was called inactive with HaCat [1], in the assay on KB-3-1 and with HACAT [2].
`C/C=C(\C)C(=O)OC[C@H]1O[C@@H](O[C@H]2[C@@H](O[C@H]3O[C@H](CO)[C@@H](O)[C@H](O)[C@H]3O[C@@H]3O[C@H](CO)[C@@H](O)[C@H](O)[C@H]3O)O[C@H](COC(=O)/C(C)=C/C)[C@@H](O)[C@@H]2O)[C@H](O)[C@@H](O)[C@@H]1O`: the call in the assay on CRL-7250 and in the assay with HaCat [1] was inactive. Besides, the results for the max response with HEK293, with KB-3-1 and in the assay on NIH3T3 were -5.43%, -3.26% and 3.7%, respectively. Moreover, the outcome in the assay with HACAT [2] is “inactive [at 9.27 µM]”.
In the case of `CC(C)=CCC[C@](C)(O[C@@H]1O[C@H](CO[C@@H]2O[C@@H](CO)[C@H](O)[C@H]2O)[C@@H](O)[C@H](O)[C@H]1O)[C@H]1CC[C@]2(C)[C@@H]1[C@H](O)C[C@@H]1[C@@]3(C)CC[C@H](O[C@@H]4O[C@H](CO)[C@@H](O)[C@H](O)[C@H]4O[C@@H]4O[C@H](CO)[C@@H](O)[C@H](O)[C@H]4O)C(C)(C)[C@@H]3CC[C@]12C`, the max response in the assay with CRL-7250 was 2.09%; with HEK293 it was -3.56%; in the assay with NIH3T3, -28.7%. In addition, the result with HaCat [1] and in the assay on KB-3-1 was inactive. For the same compound, in the assay on HACAT [2], the outcome was “inactive [at 17.4 µM]”.
On to `COc1ccc(CC(NC(C)=O)C(=O)O)cc1` (centres undefined), for which the max response is 0.775% in the assay with CRL-7250, -3.66% with HEK293, 6.09% in the assay on KB-3-1 and 1.53% with NIH3T3. Further, the compound was classed as inactive in the assay with HaCat [1] and in the assay on HACAT [2].
Take `CC1C(O)C(O)C2C(C(=O)OCCc3ccc(O)cc3)=COC(O[C@@H]3O[C@H](CO)[C@@H](O)[C@H](O)[C@H]3O)C12` (some centres undefined): the call with CRL-7250 and with HaCat [1] was inactive. Besides, the max response in the assay on HEK293 is -0.685%; in the assay with KB-3-1 it was -9.14%; in the assay with NIH3T3 it was 2.97%. The outcome with HACAT [2] is “inactive [at 17.4 µM]”.
On to `C=C1C(=O)OC[C@H]2C(C(=O)O)=CC3CC(C)(C)C[C@@]132` (some centres undefined), for which the outcome in the assay with CRL-7250, in the assay on HaCat [1], in the assay on KB-3-1, in the assay with NIH3T3 and in the assay on HACAT [2] was inactive. For the same compound, the max response in the assay with HEK293 was 4.17%.
On to `C=CC1(C)CC2CCC3C(C)(C(=O)O)CCCC3(C)C2=CC1=O` (centres undefined), for which the outcome in the assay with CRL-7250, in the assay with HaCat [1], in the assay on KB-3-1 and in the assay with HACAT [2] was inactive. The max response in the assay with HEK293 is -0.432%; with NIH3T3, -4.63%.
`Cc1cn(C[C@H](N)C(=O)O)c(=O)n(Cc2ccsc2C(=O)O)c1=O`: the results for the max response in the assay with CRL-7250, in the assay on HEK293 and with NIH3T3 were -3.54%, -7.52% and 4.32%, respectively. Moreover, the compound was called inactive with HaCat [1], with KB-3-1 and in the assay on HACAT [2].
Consider `C=C(C)[C@@H]1CC[C@]2(C(=O)O)CC[C@]3(C)[C@H](CCC4[C@@]5(C)CCC(=O)C(C)(C)C5C(O)C[C@]43C)C12` (some centres undefined), for which the results for the max response in the assay with CRL-7250, in the assay with KB-3-1 and in the assay on NIH3T3 were -6.3%, -20.6% and -1.28%, respectively. For the same compound, the Potency in the assay with HEK293 was 4.47 µM (active). Besides, the result in the assay with HaCat [1] was inactive. Also, the outcome with HACAT [2] is “inactive [at 17.4 µM]”.
In the case of `COc1cc(O)c2c(c1Cl)CC(C)OC2=O` (centres undefined), the call in the assay with CRL-7250, with HaCat [1], with NIH3T3 and in the assay with HACAT [2] was inactive. For the same compound, the max response is -0.0766% in the assay with HEK293 and 3.15% with KB-3-1.
On to `COC(=O)C(CC1(O)c2ccccc2N2C(=O)C(C)(C)N(O)C21)n1cnc2ccccc2c1=O` (centres undefined), for which the compound was called inactive in the assay on CRL-7250 and in the assay with HaCat [1]. Also, the max response in the assay with HEK293 was 3.97%; in the assay with KB-3-1 it was 0.0146%; with NIH3T3, 2.61%. In the assay with HACAT [2], the outcome is “inactive [at 17.4 µM]”.
As for `CCC(C)C(=O)O[C@H]1[C@@H](O[C@H]2O[C@H](CO)[C@@H](O)[C@H](O)[C@H]2O)O[C@H](CO)[C@@H](O)[C@@H]1O` (some centres undefined), the max response is -1.24% in the assay on CRL-7250, -6.33% in the assay with HEK293, -0.199% with KB-3-1 and 2.16% in the assay on NIH3T3. Also, the compound was called inactive with HaCat [1]. Moreover, the outcome with HACAT [2] is “inactive [at 17.4 µM]”.
For `CCOc1nc2c(N)ncnc2n1CC`, the compound was classed as inactive with CRL-7250, with HaCat [1] and in the assay with HACAT [2]. In addition, the max response was 3.9% with HEK293, 5.09% in the assay with KB-3-1 and 3.41% with NIH3T3.
Take `CC1(C)CC2C3=CCC4[C@@]5(C)CC[C@H](OC6OCC(O)C(OC7OC(CO)C(O)C(O)C7O)C6O)C(C)(C)C5CC[C@@]4(C)[C@]3(C)C[C@H](O)[C@@]2(CO)[C@H](OC(=O)c2ccccc2)C1` (some centres undefined): the max response in the assay on CRL-7250 was -5.7%; in the assay on HEK293, -22%; in the assay on KB-3-1, -6.42%; with NIH3T3, -2.6%. The outcome with HaCat [1] was inactive. Moreover, the outcome in the assay on HACAT [2] was “inactive [at 9.27 µM]”.
As for `CC1(C)C[C@H]2C=C(C=O)[C@]3(C(=O)O)C[C@]3(C)[C@H]2C1`, the max response was -0.156% in the assay on CRL-7250, -14% in the assay on HEK293, 6.21% in the assay with KB-3-1 and 0.712% with NIH3T3. Moreover, the call in the assay on HaCat [1] and in the assay with HACAT [2] was inactive.
Turning to `Cc1oc(S(=O)(=O)N2CCCCC2)cc1NC(=O)Nc1ccccc1`, the result in the assay with CRL-7250, with HaCat [1], with KB-3-1 and with HACAT [2] was inactive. Besides, the max response in the assay on HEK293 and in the assay with NIH3T3 was -1.71% in each case.
Regarding `C=C1CC[C@H]2[C@@](C)(CCC(O)[C@@]2(C)CO)[C@@H]1/C=C/C(=C\C(=O)O)C(=O)O` (some centres undefined), the values for the max response with CRL-7250, in the assay on HEK293 and in the assay on NIH3T3 were -1.65%, -0.745% and -1.97%, respectively. For the same compound, the compound was classed as inactive in the assay on HaCat [1], with KB-3-1 and in the assay with HACAT [2].
For the compound `CC(=O)OC1CC(=O)C2(C)C3CC4=C(OC(C)CC4=O)OC3(C)CCC2C1(C)C` (centres undefined), the compound was called inactive in the assay on CRL-7250, with HaCat [1] and in the assay on KB-3-1. Also, the max response is 2.23% in the assay with HEK293 and 1.19% in the assay with NIH3T3. In addition, the outcome with HACAT [2] was “inactive [at 17.4 µM]”.
Regarding `COc1cc2c(c(O)c1OC/C=C(\C)CC/C=C(/C)CCC=C(C)C)CN(C(CCC(=O)O)C(=O)O)C2=O` (centres undefined), the result in the assay with CRL-7250 and in the assay with HaCat [1] was inactive. Further, the max response in the assay on HEK293 is 2.31%; in the assay with KB-3-1, 3.38%; in the assay on NIH3T3 it was -3.47%. Further, the outcome in the assay with HACAT [2] is “inactive [at 17.4 µM]”.
